Laboratory results published in ChEMBL document CHEMBL5308541, “MAIP: An Open-Source Tool to Enrich High-Throughput Screening Output and Identify Novel, Druglike Molecules with Antimalarial Activity” (ACS Med Chem Lett, 2023).
Hit rate of the full screen: of about 150,000 compounds, about 540 (0.36%) showed an effect of 50% or more. Shown is part of a subset that was picked to be rich in strong results.

The compounds below were run on Plasmodium falciparum (assay: Primary screen in NF54 nanoGlo assay, in single point, at 2uM, 72h; a lower Z score goes with more inhibition). Details: timepoint 72 hour.
Assay type: functional, Erythrocyte

Structure (SMILES) | % Inhibition [%] | Z score
CN1CCC(N(Cc2ccccc2)C(=O)c2cc3cnccc3[nH]2)CC1 | 52 | -7.83
O=C(NC1CNCCC1O)c1cc2c(Cl)cccc2[nH]1 (stereo not given) | -3 | 0.71
O=C(NCC1CC1)c1cc2c(OCc3ccc(Cl)cc3)cccc2[nH]1 | 51 | -9
Cc1cc(N2CCC(N(C)Cc3nc4ccc(F)cc4[nH]3)CC2)ncn1 | -13 | 2.24
CCOc1ccc2nc(CN(CC)CC3CCN(C4CCN(C)CC4)CC3)ccc2c1 | 80 | -13.89
c1ccc(CCC23CN(Cc4ccccn4)CC2CN(Cc2ccns2)C3)cc1 (stereo not given) | 86 | -17.09
Cn1cc(CC(=O)N2CC3CN(Cc4ccns4)CC3(CO)C2)c2ccccc21 (stereo not given) | -3 | 0.46
C[C@@H](c1cc2ccccc2o1)N(C)CCC(=O)N1CCN(c2ccc(F)cc2)CC1 | -2 | 0.48
O=C(c1ccnc2ccccc12)N1CCN(C2CCOCC2)CC1 | -6 | 0.98
O=C1CN(C(=O)c2ccnc3ccccc23)CCN1Cc1ccccc1F | 68 | -13.41
CN(CC(=O)N[C@H]1CCCN(c2cnccn2)C1)C1CCNCC1 | -7 | 1.05
Cc1noc(-c2ccnc(NC[C@@H](c3ccccn3)N3CCOCC3)c2)n1 | 95 | -18.79
Cc1noc(-c2ccnc(NC[C@H]3CCN(CC(F)(F)F)C3)c2)n1 | 2 | -0.25
Cc1noc(-c2ccnc(NCCc3coc(-c4ccccc4)n3)c2)n1 | 0 | -0.05
Cc1cccc(Nc2ccnc(Nc3ccc(N4CCN(C)CC4)cc3)n2)c1 | 89 | -13.46
CC(C)N1CCN(c2cccc(Nc3ncccn3)c2)CC1 | 5 | -1.03
c1cc(Nc2ccnc(C3CC3)n2)cc(N2CCCCCC2)c1 | -1 | 0.19
Cc1cnccc1NCCNc1ncc(F)c(N2CCCC2)n1 | 25 | -3.87
Cc1cnccc1NCCNCc1cnc(N2CCCCC2)nc1 | 57 | -12.25
CCN(CCN1CCCCCC1)C(=O)NCCNc1ccncc1C | -11 | 2.32
Cc1cnccc1NCCNCc1cccc(OCCCCN2CCOCC2)c1 | 95 | -20.36
CN(CCCNc1nccc2ncncc12)CC(F)(F)F | -2 | 0.32
Cc1ccccc1-c1cccc(N2CCC(NCC3CCNCC3)CC2)c1 | 98 | -19.56
Cc1cccc(-c2cccc(N3CCC(NCc4cc(C)[nH]n4)CC3)c2)c1 | -7 | 1.27
Cc1cccc(-c2cccc(N3CCC(NC[C@H]4CCC(=O)N4)CC3)c2)c1 | 1 | -0.25
Cc1cccc2c(NCCCCN3CCN(CCO)CC3)ncnc12 | -12 | 1.79
NC(=O)C1CCN(CCCNc2ncnc3ccccc23)CC1 | 14 | -2.8
CCc1ccc2ncnc(NCCCN3CCN(CCO)CC3)c2c1 | 65 | -12.99

Structure (SMILES) | % Inhibition [%] | Z score
Cc1cc(O)c2cccc(-c3cccc(C(=O)NCCCN4CCCC4)c3)c2n1 | -1 | 0.22
Cc1ccc(-c2cccc3c(C(=O)NCCCN4CCC(N5CCCCC5)CC4)cc(C)nc23)cc1 | 98 | -16.9
Cc1cnccc1NCCNC1CCN(C(=O)[C@@H]2CCCO2)CC1 | -9 | 1.97
Cn1cncc1[C@@H]1CNC[C@H]1CNC(=O)c1ccccc1NC1CCCCC1 | 75 | -14.83
COC(CN(Cc1nc(N)nc(Nc2ccc(C)cc2)n1)Cc1nc(N)nc(Nc2ccc(C)cc2)n1)OC | 85 | -18.33
CCOc1cc(C(=O)NC2CCN(CC3CCCC3)CC2)cc(-c2ccccc2)c1OC | 71 | -12.46
CN(C)CCn1ncc(C(=O)NC2CCN(CC3CCCC3)CC2)c1-c1ccccc1 | 0 | 0.06
Cc1ccc2nc(NC[C@H]3CCN(C4CC4)C3)cc(C)c2c1 | 55 | -8.34
CCc1ccc2nc(NC[C@H]3CCCN3C)cc(C)c2c1 | -2 | 0.32
Cc1ccc2cc(CNC[C@H]3CCN(C4CC4)C3)ccc2n1 | 0 | 0.09
Nc1nnc(CCCNc2nccc(-c3ccncc3)n2)s1 | -9 | 1.91
COc1ccnc(NCCCc2nc(-c3ccncc3)cs2)n1 | 69 | -13.68
c1ccc2c(Nc3ccc4[nH]cnc4c3)c3ccccc3nc2c1 | 98 | -19.44
Clc1cc(Nc2c3ccccc3nc3ccccc23)ccc1Oc1ccc2ccccc2c1Cl | -10 | 1.68
Oc1ccc(OC(F)(F)F)cc1-c1ccc2nccn2n1 | 86 | -17.13
CC(C)Nc1cc(-c2cc(OC(F)(F)F)ccc2O)ncn1 | 1 | -0.31
c1ccc(CNc2ccc(-c3noc(C45CCCN(CCC4)C5)n3)cn2)cc1 | 81 | -17.51
c1cc(-c2noc(C34CCCN(CCC3)C4)n2)cc(-n2ccnc2)c1 | 9 | -1.87
c1ccc(-c2nc3c(c(NCCNc4ncccn4)n2)CCC3)nc1 | 41 | -7.15
Cc1cc(F)ccc1CNc1ccc(N2CCN(C)CC2)nc1 | 3 | -0.45
Cc1c(CN2CCC(O)(Cn3ccnc3)CC2)[nH]c2c(Cl)cccc12 | 95 | -16.38
OC1(Cn2ccnc2)CCN(Cc2ccnc3ccccc23)CC1 | -5 | 0.98
CCn1cc(-c2cccc(C(=O)N[C@@H](C)CN3CCc4ccccc4C3)c2)cn1 | 53 | -10.47
CNC(=O)c1ccc(C(=O)Nc2nc(C3(C)CC3)ns2)cn1 | 23 | -4.92
COCCC(=O)NC1COCC1Cc1ccnc2ccccc12 (stereo not given) | 1 | -0.24
Cc1cc(C)c(C)c(S(=O)(=O)NC2COCC2Cc2ccncc2)c1C (stereo not given) | 0 | -0.02
CCCC(=O)NC1COCC1Cc1ccncc1 (stereo not given) | 82 | -16.24
